Over roughly 18,000 sequences, “log2 normalized intensity” has its median near 0.36; the highest 2% begin near 7.3. The list comes from a sample in which the highest values are over-represented; it also holds similar and randomly drawn sequences.
Target: T1, HNF4alpha8 (COS-7 nuclear extract) (Homo sapiens, UniProt P41235-5 1-452)
T1 sequence: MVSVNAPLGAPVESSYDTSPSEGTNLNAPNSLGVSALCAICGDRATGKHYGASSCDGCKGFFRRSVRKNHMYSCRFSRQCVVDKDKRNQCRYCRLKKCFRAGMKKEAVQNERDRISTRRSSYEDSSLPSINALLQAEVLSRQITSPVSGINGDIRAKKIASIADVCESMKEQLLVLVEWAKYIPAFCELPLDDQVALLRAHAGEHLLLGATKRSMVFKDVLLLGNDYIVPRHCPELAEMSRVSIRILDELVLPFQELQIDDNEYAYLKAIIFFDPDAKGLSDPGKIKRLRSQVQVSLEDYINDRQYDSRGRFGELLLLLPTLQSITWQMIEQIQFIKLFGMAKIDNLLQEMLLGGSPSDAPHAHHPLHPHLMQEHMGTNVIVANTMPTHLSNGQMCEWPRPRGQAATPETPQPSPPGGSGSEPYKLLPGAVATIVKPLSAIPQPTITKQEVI
Test: protein-binding microarray; COS-7 nuclear extract on double-stranded Agilent 4x180k PBM; binding buffer, salt, pH and temperature not given in the material; high values mean tight binding
Settings: chain copies: 2; label: 3' end of strand 1 on the slide; dsDNA, one strand shown
In short: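 A custom Agilent SurePrint G3 4x180k array, spotted in quadruplicate with ~44,000 test sequences as ~60-nt oligonucleotides made double-stranded, was incubated with nuclear extracts. The extracts came from COS-7 cells transiently transfected by CaPO4 with a human HNF4α isoform expression vector. Bound HNF4α was imaged on an Agilent G2565CA scanner at 2-µm resolution, and the binding signal was taken as Agilent software's background-corrected, normalized gProcessedSignal.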

Row | Sequence | binding signal [log2 normalized intensity]
1 | GTTGACCTTTAGTCTCTAGCCCCGCCCAGAGCCTAGGGAGATTAGAGTATCGGTCGA | 5.33
2 | AATCAAACTGAACTTTGAAACAAGCCCATCGCCTAGGGAGATTAGAGTATCGGTCGA | 3.87
3 | AGATAGTGACGGAGGTGACCTTTGGTTGTCGCCTAGGGAGATTAGAGTATCGGTCGA | 6.24
4 | GCTGGGTCAAAGTGTATGCATATTTTAAGTGCCTAGGGAGATTAGAGTATCGGTCGA | 2.27
5 | TGCCCTTTGCCTGGTGATCTTTGTTAGACCGCCTAGGGAGATTAGAGTATCGGTCGA | 3.02
6 | CCCCCGGCTCTACGCAAGTGGTACCTCCCGGCCTAGGGAGATTAGAGTATCGGTCGA | 2.76
7 | ACTACCTCTTTAGGCTGGACTCTGACCCATGCCTAGGGAGATTAGAGTATCGGTCGA | 7.54
8 | TGGACCATTGCTGACCTTGCCTCTGTGCTCGCCTAGGGAGATTAGAGTATCGGTCGA | 1.8
9 | GGAGCAGAGCGATCAAAGGTCACAGAGACCGCCTAGGGAGATTAGAGTATCGGTCGA | 6.2
10 | CAAAAGTTCAAACTTTATTTGATGATGAAGGCCTAGGGAGATTAGAGTATCGGTCGA | 0.503
11 | TGGTGCCCTCTGAGTGTTTGACCTTTCACCGCCTAGGGAGATTAGAGTATCGGTCGA | 8.17
12 | TATATTCAACCCCCACTTCCTGACTTGGCCGCCTAGGGAGATTAGAGTATCGGTCGA | 3.85
13 | CATACTTCTTCCTGTTTGACCTTCGAACCCGCCTAGGGAGATTAGAGTATCGGTCGA | 10.1
14 | AGAGTGAGCAGCACTTTTGGAGTTTGACCTGCCTAGGGAGATTAGAGTATCGGTCGA | 8.51
15 | CTGACCTTTGCCCCCAGCCTCTCACAGTAGGCCTAGGGAGATTAGAGTATCGGTCGA | 7.53
16 | TTGCACTGTGCTTTGTTTACTTAACCTTTGGCCTAGGGAGATTAGAGTATCGGTCGA | 4.5
17 | CCTTTGACCTTCGGCTTCCCCAGAGAAAGAGCCTAGGGAGATTAGAGTATCGGTCGA | 3.38
18 | CCCCGCCCGCAGCCCAGTCTTGGCCCCACCGCCTAGGGAGATTAGAGTATCGGTCGA | 6.38
19 | TTTTCCTTGGCTGTGCTGCCCTTTGCCCTTGCCTAGGGAGATTAGAGTATCGGTCGA | 8.52
20 | CAGCAAGCATTAATCCCTGAGCCTGGACCTGCCTAGGGAGATTAGAGTATCGGTCGA | 2.58
21 | GGAACCAAGAGCAGATTTGTTTGCTCTTTAGCCTAGGGAGATTAGAGTATCGGTCGA | 0.915

Row | Sequence | binding signal [log2 normalized intensity]
22 | TTGTGGCAGTGAGAACAGGTTCATTCTTTAGCCTAGGGAGATTAGAGTATCGGTCGA | 0.687
23 | CTGCCCTTCTGACCTCCCAGGGATACTGTGGCCTAGGGAGATTAGAGTATCGGTCGA | 2.99
24 | GGGTAACTGACCTTGTTGCCCACCCCCCAAGCCTAGGGAGATTAGAGTATCGGTCGA | 5.8
25 | TTAAGAACTGGAGTAAAGGTCACTCTTGCTGCCTAGGGAGATTAGAGTATCGGTCGA | 3.94
26 | AAAGCCATCAGCACTGGTTCAAAGTGTAGCGCCTAGGGAGATTAGAGTATCGGTCGA | 1.25
27 | GGCGAGTGTGCAATTAGAGCAAAGGTTACTGCCTAGGGAGATTAGAGTATCGGTCGA | 3.57
28 | AATTCTTAAGCCAAAGTCCAAGTTGGTGAGGCCTAGGGAGATTAGAGTATCGGTCGA | 3.81
29 | AAAGGGACTCATCTCCAAACGAGACTTTGGGCCTAGGGAGATTAGAGTATCGGTCGA | 2.23
30 | GGGGGTTTGCAACCTTTGATAACCTACAACGCCTAGGGAGATTAGAGTATCGGTCGA | 1.37
31 | AGTCTTGAGTCCCAAAGTCCAAAGGCAGTCGCCTAGGGAGATTAGAGTATCGGTCGA | 3.61
32 | GTGTCATTGTTATTTACGGTGGGCACCTCAGCCTAGGGAGATTAGAGTATCGGTCGA | 0.235
33 | CCTAGGTGCTGAAGATGCAACAGTGACCCAGCCTAGGGAGATTAGAGTATCGGTCGA | 3.1
34 | CCCCCACTGCCTGACCCCAAGTAATAGCCGGCCTAGGGAGATTAGAGTATCGGTCGA | 5.69
35 | CCTCCTGCTTAGCGGCCTTCCCCTTTTTCTGCCTAGGGAGATTAGAGTATCGGTCGA | 1.99
36 | TTTGTCTGTGTAGACTCATCTGGTGTCATTGCCTAGGGAGATTAGAGTATCGGTCGA | 1.95
37 | ATTTGACCCTTGGCCAGGTGCAGTGGCTCAGCCTAGGGAGATTAGAGTATCGGTCGA | 3.54
38 | TGATCCAGGGCAAAGGTCATAATTTGATCCGCCTAGGGAGATTAGAGTATCGGTCGA | 6.94
39 | GCAAATGTGTCTTTTTTAGTCAGCATAGTTGCCTAGGGAGATTAGAGTATCGGTCGA | 1.34
40 | AAAGACTTGCTCATTGATGAGTGACCTTTGGCCTAGGGAGATTAGAGTATCGGTCGA | 7
41 | TGCATGCAAAAAGGCTGACCTTTGACTCTCGCCTAGGGAGATTAGAGTATCGGTCGA | 8.15
42 | TGCAAGTTACCTTGGGGTCAAAGTACATCCGCCTAGGGAGATTAGAGTATCGGTCGA | 9.54
